# The full list was thinned out, with hits kept by preference.
# 12-LOX inh – Primary qHTS assay for inhibitors of human arachidonate 12S-lipoxygenase (ALOX12): Round 2 | Polyunsaturated fatty acid lipoxygenase ALOX12 (Homo sapiens), P18054 | purified 12hLO, xylenol orange hydroperoxide absorbance | Potency, µM (top dose mostly 108 µM), actives largely listed as inhibitors | actives 1.1% (n = 580,000)
# Target sequence (P18054 whole entry, looked up): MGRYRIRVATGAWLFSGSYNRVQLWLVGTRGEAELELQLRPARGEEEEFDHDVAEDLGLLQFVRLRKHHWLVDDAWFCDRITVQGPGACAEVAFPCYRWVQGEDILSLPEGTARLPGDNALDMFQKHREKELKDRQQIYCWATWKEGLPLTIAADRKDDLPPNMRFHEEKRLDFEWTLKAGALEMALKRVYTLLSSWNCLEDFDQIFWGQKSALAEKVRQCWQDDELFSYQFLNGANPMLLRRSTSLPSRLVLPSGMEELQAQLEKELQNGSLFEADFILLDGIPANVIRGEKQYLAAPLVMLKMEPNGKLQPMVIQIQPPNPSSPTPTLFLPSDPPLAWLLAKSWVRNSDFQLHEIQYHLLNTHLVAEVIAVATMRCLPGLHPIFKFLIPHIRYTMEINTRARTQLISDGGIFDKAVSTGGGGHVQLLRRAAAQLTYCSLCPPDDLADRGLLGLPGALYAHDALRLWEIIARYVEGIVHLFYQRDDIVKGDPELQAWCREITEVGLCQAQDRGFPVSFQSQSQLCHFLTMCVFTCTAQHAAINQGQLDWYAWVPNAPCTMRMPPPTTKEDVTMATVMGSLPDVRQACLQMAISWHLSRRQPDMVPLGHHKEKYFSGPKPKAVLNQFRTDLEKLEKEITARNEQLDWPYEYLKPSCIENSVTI
#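 Purified human 12hLO at 150 nM in 25 mM Hepes, 0.01% Triton X-100, pH 7.0, preincubated 15 min at room temperature with compound. Reaction started with 40 uM arachidonic acid, 30 min at room temperature. Hydroperoxide measured by Fe-xylenol orange, 573/405 nm absorbance ratio.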
# TDP1 cell noCPT – qHTS for Inhibitors of human tyrosyl-DNA phosphodiesterase 1 (TDP1): qHTS in cells in absence of CPT. Potency, µM (series often up to 46.2 µM), usual class: inhibitors. DT40 Tdp1-/- hTDP1 cells, no CPT, ATP luminescence, 48 h. actives 15% (n = 420,000); further: nearly all actives have a fitted effect of over 55% in size
#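 Chicken DT40 Tdp1-/- cells complemented with human TDP1, screened without camptothecin (DMSO vehicle only), 400 cells/well. Compounds pin-transferred, cells incubated at 37 °C for at least 48 hr. Growth read as ATP-dependent luminescence (CellTiter-Glo, 30 min at RT).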
# IL1B secr inh – qHTS for Inhibitors of Inflammasome Signaling: IL-1-beta AlphaLISA Primary Screen; THP-1 LPS/ATP IL-1B secretion, AlphaLISA, 16 h; active compounds read low; activity change, % at 57.5 µM; actives 4.7% (n = 360,000); AID 743279, 2014; in the data active means activity change below about -50%; inconclusive means mostly about -30% to -49%
#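 THP-1 cells pretreated 1 hr with compounds (up to 57.5 uM final), then stimulated with LPS (250 ng/mL final) plus ATP (1.25 mM final); secreted IL-1B measured by AlphaLISA after 16 hr, decreased signal indicating inhibition.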
# HT1080 IDH1KD tx – qHTS for induction of synthetic lethality in tumor cells producing 2HG: qHTS for the HT-1080-IDH1KD cell line | AID 686971, 2013 | Potency, µM (doses to about 46.1 µM), actives largely listed as cytotoxic | HT-1080 IDH1 knockdown viability, ATP luminescence, 48 h | actives 2% (n = 360,000)
#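 IDH1KD HT-1080 cells, 750/well, RPMI + 5% FBS; compound pinned after 2 h settling; 48 h, 37 °C; CellTiter-Glo luminescence; % activity normalised to DMSO and no-cell wells; curves fitted, classed by r2 and efficacy.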
# HT1080NT lethal – qHTS for induction of synthetic lethality in tumor cells producing 2HG: qHTS for the HT-1080-NT fibrosarcoma cell line | HT-1080-NT fibrosarcoma viability, CellTiter-Glo ATP luminescence, 48 h | Potency, µM (top dose mostly 46.1 µM), actives largely listed as cytotoxic | actives 1.6% (n = 360,000) | AID 686970, 2013;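 further: NT is the 2HG producing partner of a matched IDH1 knockdown line; nearly all actives have a fitted effect of over 55% in size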
#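 Viability by CellTiter-Glo luminescence after 48 h compound exposure at 37C of HT-1080-NT cells (750/well, RPMI, 5% FBS). % activity scaled between DMSO wells and medium-only wells, then curve-fitted and categorized by curve class.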
# DT40 TDP1 CPT – qHTS for Inhibitors of human tyrosyl-DNA phosphodiesterase 1 (TDP1): qHTS in cells in presence of CPT | chicken DT40 Tdp1-/-;hTDP1 cells + 20 nM CPT, ATP luminescence, 48 h | Potency, µM (highest dose often 46.2 µM), most hits filed as inhibitors | actives 12% (n = 420,000); further: nearly all actives have a fitted effect of over 55% in size
#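 Cell growth measured by CellTiter-Glo luminescence after a minimum 48 h, 37 C compound exposure with 20 nM CPT in Tdp1-knockout DT40 cells stably expressing hTDP1, seeded 400/well; qHTS titration format.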
# Hits are given with their value; i = inactive; ? = inconclusive; nt = no result given; [ ] = another dose, or the depositor's remark. Unless noted, the call rests on the fitted dose curve; in most records, active means well fitted curve in the direction sought with a large enough effect; inconclusive means small, poorly fitted or top-dose-only effect, or another doubt; inactive means no such curve, though single readings can be large; an effect the other way counts as inactive or inconclusive.
SMILES,12-LOX inh,TDP1 cell noCPT,IL1B secr inh,HT1080 IDH1KD tx,HT1080NT lethal,DT40 TDP1 CPT
COc1ccc(-c2cc(-c3ccccc3O)[nH]n2)cc1,i,?,i,?,?,i
CCc1ccc(S(=O)(=O)c2nnn3c2nc(NC(C)C)c2cc(Cl)ccc23)cc1,i,?,nt,nt,nt,?
O=C(CC1C(=O)NCCN1C(=O)Nc1ccc(F)cc1F)Nc1cc(Cl)ccc1Cl (configuration not stated),i,i,nt,i,i,i
CC(Oc1ccc(Br)cc1)C(=O)Nc1ccc(S(=O)(=O)N(C)C2CCN(C)CC2)cc1 (configuration not stated),?,6.5µM,-98,i,i,12µM
Cc1ccc(S(=O)(=O)N2CC3C(=O)C[C@@H](c4ccccc4)N(S(=O)(=O)c4ccc(CCCOCCOCCNC(=O)OC(C)(C)C)cc4)C3CC2c2ccccc2)cc1 (some centres not stated),i,?,i,i,?,?
CCCCCC(=O)N1C[C@@H](n2cc(-c3ccc(F)cc3)nn2)[C@H](O)C[C@@H]1c1ccc(Cl)cc1,i,11.6µM,-55.9,16.4µM,?,14.6µM
CCc1c(C)nc2cc(-c3cc(OC)cc(OC)c3)nn2c1N1CCN(CCN2CCOCC2)CC1,i,16µM,?,i,i,23µM
O=C(Nc1cccc(-c2cccc(Cl)c2)c1)C1CCN(Cc2ccc(CO)o2)CC1,i,?,-81,16µM,16µM,?
O=C(Nc1ccc(-c2cn3ccsc3n2)cc1)C1CCCC1,i,16µM,i,?,i,15µM
Cc1cc2nc(-c3ccc(SCC(=O)Nc4ccc5c(c4)OCCO5)nc3)[nH]c2cc1C,i,23µM,i,?,?,23µM
COC(=O)Cc1ccc(N(Cc2ccccc2F)S(=O)(=O)c2ccc(Cl)cc2)cc1,i,14.6µM,i,i,i,?
CC(C)[C@H](NC(=O)N1CCn2c1nc1ccccc12)C(=O)NCc1ccc(F)cc1,i,i,-94,i,i,?
COCCNC(=O)c1cnn2c(C(F)F)cc(-c3ccccc3)nc12,i,21µM,i,i,i,?
COc1ccccc1N1CCN(S(=O)(=O)c2ccc(NC(C)=O)cc2)CC1,i,i,i,i,i,i
CC(OC(=O)Cc1n[nH]c(=O)c2ccccc12)C(=O)N(C)c1ccccc1 (configuration not stated),i,16.4µM,i,?,?,8.2µM
COc1c(C)cc(NS(=O)(=O)c2ccc3c(c2)OCCO3)cc1C,?,2.59µM,nt,nt,nt,9.2µM
CCOC(=O)C1=C(CN2CCCCC2)NC(=O)NC1c1ccc(OC)cc1 (configuration not stated),45µM,i,nt,nt,nt,i
Cc1ccc(C)c(NC(=O)c2cc(S(=O)(=O)NCc3ccccc3)ccc2F)c1,i,?,nt,nt,nt,?
CCOC(=O)C1CN(S(=O)(=O)c2ccc(OC)cc2)c2ccccc2O1 (configuration not stated),i,i,i,i,i,i
CCOC(=O)/C(C#N)=C/c1cc2ccccc2nc1N1CCOCC1,i,i,i,i,i,i
Cc1ccc(C(=O)N2CCc3cc(CNC(=O)CSc4ccccc4)ccc32)cc1,i,14.6µM,nt,nt,nt,14.6µM
CCOC(=O)CC1(CC)Oc2ccccc2N1S(=O)(=O)c1ccc(C)cc1 (configuration not stated),i,?,i,?,?,23.1µM
COc1ccc(CNC(=O)C2CCN(S(=O)(=O)c3cccc4nsnc34)CC2)cc1,i,?,i,i,i,i
O=C(NCC(c1ccc(F)cc1)N1CCOCC1)c1nn(-c2ccccc2)c(=O)c2ccccc12 (configuration not stated),i,20.6µM,i,i,i[9.24 µM],?
CCN(CC)c1ccc(/C=N/N=C(N)N)c(O)c1,i,0.65µM,i,1.6µM,1µM,0.65µM
SMILES,12-LOX inh,TDP1 cell noCPT,IL1B secr inh,HT1080 IDH1KD tx,HT1080NT lethal,DT40 TDP1 CPT
CC1CC(C)C(=NNC(N)=O)C(C(O)CC2CCC(=O)NC2=O)C1 (configuration not stated),i,2.31µM,i,?,i,1.64µM
Cc1ccc(CN2CCCC(CNS(=O)(=O)C3CC3)C2)cc1C (configuration not stated),i,nt,nt,nt,nt,nt
C=CCn1c(SCC(=O)N2CCCC2)nc2c([nH]c3ccccc32)c1=O,i,i,i,i,i,i
Cc1ccccc1[C@H]1[C@@H](C(=O)NCc2n[nH]c(=O)[nH]2)C[C@@](C)(C(=O)O)N1C,i,nt,nt,nt,nt,nt
CCCNc1ncnc2c1c(-c1ccccc1)cn2-c1ccccc1,?,23µM,nt,nt,nt,15µM
CCCCCCCCCCC1=C(C)C(=O)C(OC)=C(OC)C1=O,i,?,nt,nt,nt,i
C/C=C(/C)C(=O)O[C@@H]1[C@H](OC(=O)C=C(C)C)c2c(ccc3ccc(=O)oc23)OC1(C)C,i,?,i,i,i,?
NC(=O)CC(NC(=O)Cc1ccc(Br)cc1)c1ccc(N2CCN(c3ccccn3)CC2)c([N+](=O)[O-])c1 (configuration not stated),?,i,i,i,i,?
Cc1ccc(OCC(=O)N(Cc2ccco2)C2CCS(=O)(=O)C2)cc1C (configuration not stated),nt,i,i,i,i,i
COc1ccc(-c2nc3cnc(N(C)C)nc3n(CCc3ccccc3)c2=O)cc1,i,i,nt,nt,nt,i
O=C1CC(N2CCC(c3nc4ccccc4[nH]3)CC2)C(=O)N1c1ccccc1F (configuration not stated),i,?,i,i,i,26µM
Cc1cc(N2CCN(c3cccc(C(F)(F)F)c3)CC2)n2ncnc2n1,i,23µM,i,i,i,?
CCN(CC)c1ncnc2c1cnn2Cc1ccc(C)cc1,i,12µM,i,i,i,?
CCc1ccccc1N(C)S(=O)(=O)c1ccc2[nH]cc(C(=O)N3CCc4ccccc43)c(=O)c2c1,i,18µM,i,?,?,?
COc1cccc(CN2CCN3C(=O)N(C4CCOCC4)C[C@H]3C2)n1,i,nt,nt,nt,nt,nt
COc1ccc(Cl)cc1S(=O)(=O)N1CCC(C(=O)NCCC2=CCCCC2)CC1,i,?,i,i,i,23µM
